# Assay outcomes from PubChem BioAssay.
# CHX counter – counter-screen hit for Shiga toxin inhibitors, cycloheximide; cell reporter, cycloheximide protein synthesis inhibition counterscreen; max response, %; 12% of 300,000 active; in the data active means max response mostly above about 13%, no sharp cut-off; inactive means mostly below about 14%; further: read at 38.3 µM for the half of the compounds with a filed dose; 0% is about no effect
# Shiga toxin inh – blocks Shiga toxin action in Vero cells | AID 2315 | inhibition, % at 38.7 µM | 9.2% of 290,000 active | Vero cells, Shiga toxin protein synthesis inhibition reporter; in the data active means inhibition mostly above about 28%, no sharp cut-off; inactive means mostly below about 43%; further: 0% is about no effect
# SARS PLP yeast – blocks SARS-CoV papain-like protease in a yeast assay | S. cerevisiae expressing SARS-CoV PLpro, growth rescue | Potency, µM (highest dose often 32.9 µM), for inactives: at the highest dose activity, positive = growth rescue, most hits filed as activators | 0.19% of 330,000 active | AID 485353; further: potency means the concentration at half of the fitted maximal effect; 0% is about no effect; nearly all actives have a fitted effect of over 55% in size
# NS1 function inh – blocks influenza NS1 protein function. AID 2326. 0.4% of 270,000 active. Potency, µM (highest dose often 46.1 µM), inactives show at the highest dose activity, positive = more growth; further: potency means the concentration at half of the fitted maximal effect; actives are rising curves; nearly all actives have a fitted effect of over 50% in size
#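 A cell-based growth assay was used: compounds that relieve NS1-induced slow growth of budding yeast raise OD600. Assay medium was yeast nitrogen base with ammonium sulphate and -URA supplement, pH 6.0, with 2% galactose.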
# Starred values were filed as active, the others as inactive; u = inconclusive; x = no result shown. Only some compounds are listed: those with a hit (about 12% of all), similar ones and a draw of the others. Unless noted, the call rests on the fitted dose curve.
SMILES,CHX counter,Shiga toxin inh,SARS PLP yeast,NS1 function inh
COc1ccccc1N(C)S(=O)(=O)c1ccc(C(=O)NC(C)c2ccccc2)cc1 (stereo not drawn),-1.0,-1.7,-4.6%,-1.3%
Cc1cccnc1NC(=O)NC(=O)c1ccc(C(C)(C)C)s1,37.7*,63.2*,-4.9%,-8.1%
Cc1cc(N)c2cc(NC(=O)/C=C/c3ccccc3Cl)ccc2n1,1.1,12.5,-0.1%,-1.0%
Cc1ccc(C(C)C)c(OCC(=O)Nc2ccc(N3CCOCC3)cc2N2CCOCC2)c1,x,x,-6.8%,x
COC(=O)c1sc(-c2ccc(C(C)(C)C)cc2)cc1NC(=O)CSCC(=O)O,14.9*,93.8,-1.6%,10.3%
CC(C)(CCC(C)(C)c1ccccc1)c1ccccc1,x,x,x,0.0%
Cn1c(N)c(S(=O)(=O)NCc2ccccc2Cl)c(=O)n(C)c1=O,-2.8,-18.2,0.5%,x
O=C(NC(=S)Nc1ccc2c(c1)C(=O)c1ccccc1C2=O)c1ccc(F)cc1,71.9*,103.1*,-19.6%,8.8%
COc1ccc(O)c(C(=O)c2cnn(-c3ccccc3)c2)c1,28.6*,95.8*,-14.8%,-36.2%
COCCOC(=O)C1=C(C)NC(C)=C(C(=O)OC/C=C/c2ccccc2)C1c1cccc([N+](=O)[O-])c1 (stereo not drawn),-5.3,14.4,x,x
CC(=O)c1c(Nc2ccc3c(c2)OCCO3)oc(C)cc1=O,52.5*,117.9*,3.2%,-61.7%
Cc1cccc(Nc2ncnc(N)n2)c1,8.9,2.6,0.4%,2.2%
C=C(C)CC(c1ccccc1)N(C(C)=O)c1ccco1 (stereo not drawn),-4.5,-2.1,2.7%,-6.5%
CCOC(=O)c1ccc(NC(=O)c2nn(CC)cc2Br)cc1,35.4*,52.8*,-18.5%,-32.0%
COc1cc(C(=O)Nc2nc3ccccc3s2)ccc1OCc1c(C)noc1C,18.5*,11.6,-2.3%,-3.1%
COc1cc(C(=O)N=c2sc3ccccc3n2C)cc(OC)c1OC,16.1,7.2,-1.8%,-12.4%
COc1cccc(C(=O)Nc2nnc(-c3ccc(OC)cc3OC)s2)c1,-7.3,-1.7,-2.2%,5.1%
Cc1nnc(N2C(=O)C(O)=C(C(=O)c3ccco3)C2c2ccc(F)cc2)s1 (stereo not drawn),-2.1,-4.7,7.0%,-21.5%
O=C(O)c1cnn(-c2nc(-c3ccc(Cl)cc3)cs2)c1C(F)(F)F,53.3*,82.2*,-5.5%,-74.3%
C=CCN1C=CC(=O)CC1,-7.6,-2.5,-3.5%,27.3%
O=C(NCCCCCNC(=O)c1cccnc1)c1cccnc1,-3.8,-24.1,-6.8%,-1.9%
CN(C)S(=O)(=O)c1cccc(-c2nnc(-c3ccccc3)o2)c1,44.1*,73.4*,3.3%,-6.0%
O=C(NCCSc1ccccc1)c1ccccc1Cl,63.7*,97.0*,-2.9%,-10.2%
Cc1cc(Cl)c2oc(C(=O)N3CCN(C(=O)c4ccco4)CC3)c(C)c2c1,38.4*,65.3*,-21.4%,-20.7%
Cc1cccnc1CN1CCN(C(=O)c2cc(COc3ccc4ncccc4c3)on2)CC1,1.6,-6.0,0.4%,-2.7%
SMILES,CHX counter,Shiga toxin inh,SARS PLP yeast,NS1 function inh
CCCOC(=O)Nc1nc(-c2ccc(C)cc2)c(C)s1,26.9*,64.5*,-6.8%,x
Cc1ccc(-c2nc3ccccc3s2)cc1NC(=S)NC(=O)/C=C/c1ccco1,29.2*,63.3*,11.5%,5.8%
O=C(c1cc(-c2ccc(Cl)cc2)n(-c2ccc(Cl)cc2Cl)n1)N1CCOCC1,-1.0,9.2,-3.3%,u
COc1cc(NC(=O)c2cc3ccccc3o2)ccc1NC(=O)c1ccco1,-4.9,-2.4,1.1%,-3.7%
COC(=O)Cn1cnc2c(cnn2-c2ccccc2)c1=O,15.7*,22.3,-0.7%,x
Cc1ccc(NC(=O)C2COc3ccccc3O2)c(C)c1 (stereo not drawn),22.6*,x,-4.1%,-17.5%
O=C(CSc1nnc(-c2ccco2)n1Cc1ccco1)Nc1ccccc1,-2.2,-2.0,-0.4%,-4.3%
Cc1ccc(NC(=O)CSc2nc(C)c(C)c(C)n2)c([N+](=O)[O-])c1,2.9,-10.6,-3.3%,7.8%
Cc1ccc(Nc2nc(N)nc(-c3oc4ccccc4c3C)n2)cc1,23.0*,46.0*,-1.1%,-1.9%
Cc1cc(Br)ccc1NC(=O)CN(C)Cc1cccs1,27.9,48.3*,0.2%,-21.8%
CCCCC[C@@H]1C=C(C(=O)O)[C@H](c2ccc3c(c2)OCO3)N1S(=O)(=O)c1ccc(C)cc1,x,x,-1.7%,x
N=C1C(c2nc3ccccc3s2)=C(O)CN1c1ccccc1,32.7*,39.0,0.1%,-3.3%
COc1ccc2oc(=O)c(/C(C)=N/Nc3ccccc3)cc2c1,6.5,21.3,0.6%,x
O=C(NCc1cccs1)c1noc2c1CCCC2,14.8*,36.7,-1.6%,-3.8%
Cc1nn(-c2ccccc2)c(Cl)c1/C=N/NC(N)=O,27.1*,33.4*,3.4%,-8.4%
O=C(OCc1ccc([N+](=O)[O-])cc1)c1cc(=O)c2ccccc2o1,9.7*,26.0,1.9%,5.7%
